Experimental data reported in PubChem BioAssay AID1159580 (chemical genetic matrix, 2015).
About 2,000 (36%) of roughly 5,500 compounds were called active. About 18% were inconclusive and are not listed. Some of the results follow. A number with no mark means an inactive call. Rule as the data show it: active = normalized growth mostly below about 0.91 (no sharp cut-off); inconclusive = no clear call, values can overlap the other calls; inactive = mostly above about 0.92.

Assay: chemical genetic growth profiling, strain panel (AID 1159580);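 also: tested at 20 µM; growth read once vehicle control cultures reached saturation at 30 °C; 1 = growth at the plate median or of vehicle wells; lower values mean less growth of the strain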
Settings: growth OD
[1] = S. cerevisiae deletion strains, locus YDL101C, strain DUN1, hits give low values
[2] = S. cerevisiae deletion strains, locus YHR030C, strain SLT2, hits give low values

FC(F)(F)c1cc(-c2ccc(Cl)cc2)n[nH]1
normalized growth (S. cerevisiae deletion strains, locus YAR019C, strain CDC15, hits give low values): 0.908
normalized growth (S. cerevisiae deletion strains, locus YBL105C, strain PKC1, hits give low values): 0.923
normalized growth (S. cerevisiae deletion strains, locus YBR135W, strain CKS1, hits give low values): 0.916
normalized growth (S. cerevisiae deletion strains, locus YBR136W, strain MEC1, hits give low values): 0.918
normalized growth (S. cerevisiae deletion strains, locus YBR160W, strain CDC28, hits give low values): 0.922
normalized growth (S. cerevisiae deletion strains, locus YDL017W, strain CDC7, hits give low values): 0.931
normalized growth (S. cerevisiae deletion strains, locus YDL028C, strain MPS1, hits give low values): 0.918
normalized growth [1]: 0.926
normalized growth (S. cerevisiae deletion strains, locus YDL108W, strain KIN28, hits give low values): 0.925
normalized growth (S. cerevisiae deletion strains, locus YDL132W, strain cdc53, hits give low values): 0.917
normalized growth (S. cerevisiae deletion strains, locus YDL214C, strain PRR2, hits give low values): 0.826
normalized growth (S. cerevisiae deletion strains, locus YDR052C, strain DBF4, hits give low values): 0.927
normalized growth (S. cerevisiae deletion strains, locus YDR054C, strain cdc34, hits give low values): 0.904
normalized growth (S. cerevisiae deletion strains, locus YDR226W, strain ADK1, hits give low values): 0.921
normalized growth (S. cerevisiae deletion strains, locus YDR477W, strain SNF1, hits give low values): 0.848
normalized growth (S. cerevisiae deletion strains, locus YER123W, strain YCK3, hits give low values): 0.789
normalized growth (S. cerevisiae deletion strains, locus YER133W, strain GLC7, hits give low values): 0.779
normalized growth (S. cerevisiae deletion strains, locus YFL009W, strain cdc4, hits give low values): 0.908
normalized growth (S. cerevisiae deletion strains, locus YFL029C, strain CAK1, hits give low values): 0.906
normalized growth (S. cerevisiae deletion strains, locus YFR003C, strain YPI1, hits give low values): 0.92
normalized growth (S. cerevisiae deletion strains, locus YFR019W, strain FAB1, hits give low values): 0.901
normalized growth (S. cerevisiae deletion strains, locus YFR028C, strain CDC14, hits give low values): 0.909
normalized growth (S. cerevisiae deletion strains, locus YGR040W, strain KSS1, hits give low values): 0.813
normalized growth (S. cerevisiae deletion strains, locus YGR052W, strain FMP48, hits give low values): 0.834
normalized growth (S. cerevisiae deletion strains, locus YGR092W, strain DBF2, hits give low values): 0.807
normalized growth [2]: 0.763 (active)
normalized growth (S. cerevisiae deletion strains, locus YHR079C, strain IRE1, hits give low values): 0.803
normalized growth (S. cerevisiae deletion strains, locus YHR082C, strain KSP1, hits give low values): 0.826
normalized growth (S. cerevisiae deletion strains, locus YHR205W, strain SCH9, hits give low values): 0.842
normalized growth (S. cerevisiae deletion strains, locus YIL147C, strain SLN1, hits give low values): 0.921
normalized growth (S. cerevisiae deletion strains, locus YJL095W, strain BCK1, hits give low values): 0.74
normalized growth (S. cerevisiae deletion strains, locus YJL128C, strain PBS2, hits give low values): 0.882
normalized growth (S. cerevisiae deletion strains, locus YJL157C, strain FAR1, hits give low values): 0.813
normalized growth (S. cerevisiae deletion strains, locus YJR016C, strain ILV3, hits give low values): 0.915
normalized growth (S. cerevisiae deletion strains, locus YJR066W, strain TOR1 (second series), hits give low values): 0.948
normalized growth (S. cerevisiae deletion strains, locus YJR066W, strain TOR1, hits give low values): 0.763
normalized growth (S. cerevisiae deletion strains, locus YKL048C, strain ELM1, hits give low values): 0.857
normalized growth (S. cerevisiae deletion strains, locus YKL067W, strain YNK1, hits give low values): 0.84
normalized growth (S. cerevisiae deletion strains, locus YKL101W, strain HSL1, hits give low values): 0.836
normalized growth (S. cerevisiae deletion strains, locus YKL193C, strain SDS22, hits give low values): 0.902
normalized growth (S. cerevisiae deletion strains, locus YKL203C, strain TOR2, hits give low values): 0.819
normalized growth (S. cerevisiae deletion strains, locus YLR113W, strain HOG1, hits give low values): 0.701 (active)
normalized growth (S. cerevisiae deletion strains, locus YLR133W, strain CKI1, hits give low values): 0.843
normalized growth (S. cerevisiae deletion strains, locus YLR403W, strain SFP1, hits give low values): 0.74
normalized growth (S. cerevisiae deletion strains, locus YML070W, strain DAK1, hits give low values): 0.789
normalized growth (S. cerevisiae deletion strains, locus YMR001C, strain CDC5, hits give low values): 0.911
normalized growth (S. cerevisiae deletion strains, locus YMR205C, strain PFK2 (second series), hits give low values): 0.846
normalized growth (S. cerevisiae deletion strains, locus YMR277W, strain FCP1, hits give low values): 0.915
normalized growth (S. cerevisiae deletion strains, locus YNL006W, strain LST8, hits give low values): 0.935
normalized growth (S. cerevisiae deletion strains, locus YNL020C, strain ARK1, hits give low values): 0.841
normalized growth (S. cerevisiae deletion strains, locus YNL161W, strain CBK1, hits give low values): 0.913
normalized growth (S. cerevisiae deletion strains, locus YNL183C, strain NPR1, hits give low values): 0.756
normalized growth (S. cerevisiae deletion strains, locus YNL207W, strain RIO2, hits give low values): 0.897
normalized growth (S. cerevisiae deletion strains, locus YNL222W, strain SSU72, hits give low values): 0.91
normalized growth (S. cerevisiae deletion strains, locus YNL307C, strain MCK1 (second series), hits give low values): 0.853
normalized growth (S. cerevisiae deletion strains, locus YOL078W, strain AVO1, hits give low values): 0.903
normalized growth (S. cerevisiae deletion strains, locus YOL136C, strain PFK27, hits give low values): 0.803
normalized growth (S. cerevisiae deletion strains, locus YOR061W, strain CKA2, hits give low values): 0.869
normalized growth (S. cerevisiae deletion strains, locus YOR119C, strain RIO1, hits give low values): 0.826
normalized growth (S. cerevisiae deletion strains, locus YOR231W, strain MKK1, hits give low values): 0.747
normalized growth (S. cerevisiae deletion strains, locus YOR329C, strain SCD5, hits give low values): 0.912
normalized growth (S. cerevisiae deletion strains, locus YPL031C, strain PHO85, hits give low values): 0.824
normalized growth (S. cerevisiae deletion strains, locus YPL153C, strain RAD53, hits give low values): 0.829
normalized growth (S. cerevisiae deletion strains, locus YPL204W, strain HRR25, hits give low values): 0.798
normalized growth (S. cerevisiae deletion strains, locus YPL209C, strain IPL1, hits give low values): 0.916
normalized growth (S. cerevisiae deletion strains, locus YPL256C, strain CLN2, hits give low values): 0.677 (active)
normalized growth (S. cerevisiae deletion strains, locus YPR025C, strain CCL1, hits give low values): 0.917
normalized growth (S. cerevisiae deletion strains, locus YPR106W, strain ISR1, hits give low values): 0.901
normalized growth (S. cerevisiae deletion strains, locus YPR111W, strain DBF20, hits give low values): 0.892
normalized growth (S. cerevisiae deletion strains, strain NNK1, hits give low values): 0.902
normalized growth (S. cerevisiae deletion strains, strain TSCII, hits give low values): 0.911

CC(C)(C)c1cc(-c2cc(C(F)(F)F)[nH]n2)c2c(c1)C(C)(C)CC2
normalized growth (S. cerevisiae deletion strains, locus YAL013W, strain DEP1, hits give low values): 0.976
normalized growth (S. cerevisiae deletion strains, locus YBR229C, strain ROT2, hits give low values): 1
normalized growth (S. cerevisiae deletion strains, locus YCL061C, strain MRC1, hits give low values): 0.995
normalized growth [1]: 1
normalized growth (S. cerevisiae deletion strains, locus YDR150W, strain NUM1, hits give low values): 0.874
normalized growth (S. cerevisiae deletion strains, locus YEL061C, strain CIN8, hits give low values): 1
normalized growth (S. cerevisiae deletion strains, locus YGR078C, strain PAC10, hits give low values): 1
normalized growth [2]: 1.09
normalized growth (S. cerevisiae deletion strains, locus YHR087W, strain rtc3, hits give low values): 0.989
normalized growth (S. cerevisiae deletion strains, locus YJR043C, strain POL32, hits give low values): 0.982
normalized growth (S. cerevisiae deletion strains, locus YJR075W, strain HOC1, hits give low values): 0.966
normalized growth (S. cerevisiae deletion strains, locus YLR039C, strain RIC1, hits give low values): 0.897
normalized growth (S. cerevisiae deletion strains, locus YLR058C, strain SHM2 (second series), hits give low values): 1.01
normalized growth (S. cerevisiae deletion strains, locus YLR085C, strain ARP6, hits give low values): 1.03
normalized growth (S. cerevisiae deletion strains, locus YLR262C, strain YPT6, hits give low values): 0.891
normalized growth (S. cerevisiae deletion strains, locus YML094W, strain GIM5, hits give low values): 0.998
normalized growth (S. cerevisiae deletion strains, locus YMR219W, strain ESC1, hits give low values): 1
normalized growth (S. cerevisiae deletion strains, locus YMR263W, strain SAP30, hits give low values): 0.974
normalized growth (S. cerevisiae deletion strains, locus YMR307W, strain GAS1, hits give low values): 0.998
normalized growth (S. cerevisiae deletion strains, locus YNL153C, strain GIM3, hits give low values): 0.997
normalized growth (S. cerevisiae deletion strains, locus YNL298W, strain CLA4 (second series), hits give low values): 1.01
normalized growth (S. cerevisiae deletion strains, locus YNL322C, strain KRE1, hits give low values): 0.993
normalized growth (S. cerevisiae deletion strains, locus YNR030W, strain Alg12, hits give low values): 0.99
normalized growth (S. cerevisiae deletion strains, locus YPL055C, strain LGE1, hits give low values): 0.985
normalized growth (S. cerevisiae deletion strains, locus YPL241C, strain CIN2, hits give low values): 1
normalized growth (S. cerevisiae deletion strains, locus YPR135W, strain CTF4, hits give low values): 0.881
normalized growth (S. cerevisiae strains, strain wild type, hits give low values): 1.01
